# Measured values published in ChEMBL document CHEMBL1201862, “PubChem BioAssay data set” (2004).
# Screen size: about 400,000 compounds; about 2,100 (0.53%) were called active. Inconclusive results (about 14%) are left out. How the calls were made is not given here. The full list was thinned out, with actives kept by preference.
# Target: Ataxin-2 (Homo sapiens) (UniProt Q99700)
# Test: qHTS for Inhibitors of ATXN expression.
# Assay type: functional
# Chain of Ataxin-2 (Homo sapiens) (Q99700 whole entry): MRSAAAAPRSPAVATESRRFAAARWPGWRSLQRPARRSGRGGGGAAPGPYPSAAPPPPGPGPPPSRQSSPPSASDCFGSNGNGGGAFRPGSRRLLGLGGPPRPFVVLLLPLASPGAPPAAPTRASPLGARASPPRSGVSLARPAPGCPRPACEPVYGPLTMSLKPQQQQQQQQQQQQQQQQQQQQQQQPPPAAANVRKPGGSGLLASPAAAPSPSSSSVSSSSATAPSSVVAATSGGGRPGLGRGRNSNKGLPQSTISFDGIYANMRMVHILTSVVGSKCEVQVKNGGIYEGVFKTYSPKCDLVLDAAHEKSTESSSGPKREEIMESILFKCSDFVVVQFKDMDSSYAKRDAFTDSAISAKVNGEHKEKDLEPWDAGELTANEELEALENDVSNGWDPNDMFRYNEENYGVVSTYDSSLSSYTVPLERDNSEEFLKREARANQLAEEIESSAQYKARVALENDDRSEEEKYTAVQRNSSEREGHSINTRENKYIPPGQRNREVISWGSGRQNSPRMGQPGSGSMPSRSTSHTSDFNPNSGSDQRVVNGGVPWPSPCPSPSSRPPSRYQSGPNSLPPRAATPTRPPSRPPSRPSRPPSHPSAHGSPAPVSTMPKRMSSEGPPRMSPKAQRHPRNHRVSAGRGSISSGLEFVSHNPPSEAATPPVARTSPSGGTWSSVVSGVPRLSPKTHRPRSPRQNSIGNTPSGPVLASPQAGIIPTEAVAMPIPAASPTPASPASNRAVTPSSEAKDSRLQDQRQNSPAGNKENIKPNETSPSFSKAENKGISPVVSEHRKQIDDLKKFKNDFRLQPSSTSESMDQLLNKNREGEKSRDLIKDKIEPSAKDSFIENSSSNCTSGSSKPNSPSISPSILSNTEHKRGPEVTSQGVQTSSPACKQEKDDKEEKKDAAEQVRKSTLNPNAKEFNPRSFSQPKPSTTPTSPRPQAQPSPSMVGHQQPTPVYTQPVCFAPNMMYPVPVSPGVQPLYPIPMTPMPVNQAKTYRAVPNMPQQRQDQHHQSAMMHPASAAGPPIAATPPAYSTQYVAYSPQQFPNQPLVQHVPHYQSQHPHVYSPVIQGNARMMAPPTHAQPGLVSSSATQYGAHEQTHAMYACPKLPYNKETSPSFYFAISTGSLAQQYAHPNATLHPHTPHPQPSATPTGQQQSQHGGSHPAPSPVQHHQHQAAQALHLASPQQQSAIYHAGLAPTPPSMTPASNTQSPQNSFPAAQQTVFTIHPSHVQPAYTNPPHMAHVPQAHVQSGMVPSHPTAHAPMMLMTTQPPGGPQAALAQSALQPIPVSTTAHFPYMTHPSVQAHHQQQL
row,SMILES,Potency
1,O=C(N/N=C\c1cc(Br)ccc1O)c1ccc(S(=O)(=O)N2CCCCC2)cc1,inactive
2,Cc1ccccc1CS(=O)(=O)c1nnc([C@H](Cc2ccccc2)NC(=O)OC(C)(C)C)o1,35.5 µM (active)
3,CCn1cc([N+](=O)[O-])c(C(=O)N2N=C(c3ccc(Cl)c(Cl)c3)CC2c2ccccc2O)n1 (stereo unspecified),39.8 µM (active)
4,NS(=O)(=O)c1ccc(CNC(=O)/C=C/c2ccco2)cc1,inactive
5,Cc1cccc(/N=C/c2cc(Br)cc(Cl)c2O)c1,inactive
6,COc1ccc(C(C(=O)NC2CCCCC2)N(C(=O)CCl)c2ccc(C)cc2)cc1 (stereo unspecified),7.08 µM (active)
7,Cc1ccc2nc3c(cc(C(=O)NCc4ccccc4)c(=N)n3CCCn3ccnc3)c(=O)n2c1,inactive
8,COc1ccccc1NS(=O)(=O)c1cccc(NC(=O)c2[nH]c(C)c(C(C)=O)c2C)c1,inactive
9,O=C(O)c1cc(/C=C/c2ccc(N3CCOCC3)cc2)nc2ccccc12,inactive
10,COc1cccc(-c2ccc3c(N)c(C(=O)Nc4cc(C(F)(F)F)ccc4OC)sc3n2)c1,inactive
11,CCC(=O)NC(c1ccc(OC)c(OC)c1)c1cc(Cl)c2cccnc2c1O (stereo unspecified),inactive
12,CCc1c(C)c2cc3c(c(C)c2oc1=O)OCN(CCc1ccccc1F)C3,inactive
13,O=C(CCCCCn1c(=S)[nH]c2ccc(N3CCOCC3)cc2c1=O)NCc1ccccc1Cl,inactive
14,S=C(c1ccc(-c2ccc(Br)cc2)o1)N1CCOCC1,inactive
15,COc1ccc(OC)c2sc(N(CCN(C)C)C(=O)/C=C/c3cccs3)nc12,28.2 µM (active)
16,COC(=O)[C@]12CCCCC=C1N(CCC1=CCCCC1)C(=O)[C@H](CC(=O)NCCc1ccccc1OC)C2,39.8 µM (active)

row,SMILES,Potency
1,CCNc1cc2oc(=O)c(CN3CCOCC3)c(C)c2cc1C,inactive
2,O=c1c(O)c(-c2cccs2)oc2ccc(Cl)cc12,inactive
3,O=c1c2ccccc2sn1-c1ccc(Cl)cc1Cl,35.5 µM (active)
4,CC(C)N(Cc1ccccc1)C(=O)COC(=O)c1cnc(Cl)c(Cl)c1,39.8 µM (active)
5,COC(=O)Cc1csc(N/C=C2/C(=O)N(c3cccc(C(F)(F)F)c3)C(=O)c3ccccc32)n1,inactive
6,CCOc1ccc(-n2c(C)cc(C(=O)CCl)c2C)cc1,29.9 µM (active)
7,CCCOC(=O)c1ccc(Oc2coc3c(CN(CC)CC)c(O)ccc3c2=O)cc1,inactive
8,CC(=O)c1cc2c(s1)-c1cc(F)ccc1OC2,inactive
9,COc1cc(OC)c(C(=O)OC(C)C(=O)Nc2cc(C(F)(F)F)ccc2Cl)cc1OC (stereo unspecified),inactive
10,CC(=O)c1ccc(NS(=O)(=O)c2ccc3c(c2)N(C(C)=O)CCO3)cc1,inactive
11,COc1ccc(C2=NN(c3ccccc3)C(c3cn(CCC(=O)O)nc3-c3ccccc3)C2)cc1 (stereo unspecified),inactive
12,O=C(Nc1cc2c(=O)n(-c3ccc(Oc4ccccc4)cc3)ccc2oc1=O)c1ccccc1,inactive
13,CC(=O)c1ccc(S(=O)(=O)NCCC(=O)N2CCN(c3ccccn3)CC2)cc1,inactive
14,Cc1ccc2nc(-c3ccccc3)c(Cc3cccc(F)c3)n2c1,31.6 µM (active)
15,CCc1cc2c(CN3CCN(CCO)CC3)cc(=O)oc2cc1O,inactive
